In PubChem BioAssay:
Values without a mark were called inactive. How the calls were made is not given here.

The compounds below were run against Pantothenate synthetase (Mycobacterium tuberculosis (strain ATCC 25618 / H37Rv)) (UniProt P9WIL5) (assay: Recombinant Mtb pantothenate synthetase (PanC) inhibitors, coupled enzyme, confirmatory (AID 375;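 further: 0% = full reaction with vehicle and 100% = no enzyme background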)). Conditions: coupled enzyme assay; at 10 µM, stronger effect = higher value.
Sequence of Pantothenate synthetase (Mycobacterium tuberculosis (strain ATCC 25618 / H37Rv)) (P9WIL5 whole entry, looked up): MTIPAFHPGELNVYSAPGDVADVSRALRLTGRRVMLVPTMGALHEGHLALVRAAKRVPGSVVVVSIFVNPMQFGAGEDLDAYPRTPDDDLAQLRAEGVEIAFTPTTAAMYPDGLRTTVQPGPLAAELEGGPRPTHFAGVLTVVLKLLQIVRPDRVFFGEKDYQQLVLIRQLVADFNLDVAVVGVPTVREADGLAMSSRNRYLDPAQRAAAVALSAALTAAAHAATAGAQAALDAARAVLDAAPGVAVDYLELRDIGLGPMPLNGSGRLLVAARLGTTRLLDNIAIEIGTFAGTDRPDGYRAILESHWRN
`c1cc(-c2nc3ccccc3o2)nc(-c2nc3ccccc3o2)c1` was tested, and the inhibition was 0%.
In the case of `Cc1cc(N)n2nc(-c3ccccc3)cc2n1`, the inhibition is reported as 0%.
With `Cc1cc(/C=N\O)c(C)n1-c1ccncc1` the inhibition was 0%.
In the case of `CC(=O)OCC[N+](C)(C)C`, the inhibition is reported as 0%.
With `Cc1nc2ncnn2c(N2CCC(C(=O)NC3CCCC3)CC2)c1Cc1ccccc1` the inhibition was 1%.
Work on `CN(C)c1ccc(NC(=O)CSCc2nc3c(nnn3Cc3ccc(F)cc3)c(=O)[nH]2)cc1` yielded an inhibition of 3%.
`O=C(c1ccco1)N1CCN(S(=O)(=O)c2ccc(C3CCCCC3)cc2)CC1` was tested, and the inhibition was 3%.
Compound `Cc1ccc(N2CCN(C(=O)c3ccccc3)CC2)c(C)c1` has an inhibition of 1%.
`CC(C)C(c1nnnn1CC1CCCO1)N1CCN(Cc2ccc3c(c2)OCO3)CC1` (configuration not stated) was tested, and the inhibition was 0%.
Work on `CN(c1ccc(OCc2nnc(-c3ccccc3)o2)cc1)S(=O)(=O)c1ccccc1` yielded an inhibition of 0%.
With `O=C(Nc1nccs1)c1ccc(COc2ccccc2Br)o1` the inhibition was 0%.
Compound `Cc1ccc(S(=O)(=O)c2cc3c(=O)n4ccccc4nc3n(CC3CCCO3)c2=N)cc1C` (configuration not stated) has an inhibition of 0%.
`Cc1ccc(CCNC(=O)C2CCN(S(=O)(=O)c3c(C)nn(C)c3C)CC2)cc1` gave an inhibition of 0%.
`Cc1cc(C)cc(N(CC(=O)Nc2cccc(C)n2)S(=O)(=O)c2c(C)noc2C)c1` gave an inhibition of 0%.
`Cc1nnc(NC(=O)Nc2cccc(Cl)c2)s1` gave an inhibition of 0%.
Work on `CCOc1ccc(S(=O)(=O)N2CCN(C(=O)c3cccn3C)CC2)cc1` yielded an inhibition of 0%.
Work on `COc1cc(C(=O)N2CCC(c3nc(-c4cccnc4)no3)CC2)cc(OC)c1OC` yielded an inhibition of 0%.
In the case of `Cc1c(NC(=O)c2ccc(CN3CCc4ccccc4C3)cc2)c(=O)n(-c2ccccc2)n1C`, the inhibition is reported as 0%.
Compound `CN(C)c1nc(N(C)C)nc(N(C)C)n1` has an inhibition of 2%.
In the case of `Cc1ncoc1C(=O)Nc1ccccc1C(N)=O`, the inhibition is reported as 0%.
For `CN(Cc1ccccc1)c1nc2c(c(=O)[nH]c(=O)n2C)n1Cc1ccccc1Cl`, the inhibition was 3%.
Work on `OC(CN1CCCCC1)Cn1c(C(F)(F)F)nc2ccccc21` (configuration not stated) yielded an inhibition of 9%.
